The source made the active and inactive calls. Calls come from the whole dose curve; as a rule, active = well fitted activation curve with a large enough effect in the repeat runs; inconclusive = weak or mixed curves; inactive = flat fitted curve, though single readings scatter.
Test: A CellTox Green Cytotoxicity Assay to monitor cytotoxicity in HEK293 cells - 0 hour (AID 1224869); note: nearly all actives have a fitted effect of over 50% in size
Conditions: CellTox Green fluorescence; series mostly up to 76.8 µM; cytotoxicity: at the top concentration
From the text: National Center for Advancing Translational Sciences [NCATS]
NIH Chemical Genomics Center [NCGC]
U.S. Environmental Protection Agency [EPA]
National Institutes of Environmental Health Sciences [NIEHS]
National Toxicology Program [NTP]
Cell-based models are critical for drug discovery. Determining the natural cytotoxic effects resulting from test compounds is an essential research activity. A CellTox Green Cytotoxicity Assay to monitor cytotoxicity in real time of continues cell culture during 40 hours of the compound treatment was used to screen Tox21 10K library compounds in Hek293 cells. CellTox Green Cytotoxicity Assay is a nonlytic, homogeneous, biofluorescent method to measure cytotoxicity in cell culture after experimental manipulation. The assay system uses a proprietary asymmetric cyanine dye that is excluded from viable cells but preferentially stains the dead cell's DNA. […] Viable cells produce no appreciable increases in fluorescence. Therefore, the fluorescence signal produced by the binding interaction with dead cell DNA is proportional to cytotoxicity.
The mixture of Hek293 cell suspension and reagents were dispensed at 600cells/6 ul/well in 1536-well tissue culture treated black solid bottom plates using a Multidrop dispenser. After the assay plates were incubated at a 37 C/5% CO2 incubator for 5 hours, 23 nL of compounds dissolved in DMSO, positive and negative controls was transferred to the assay plate by a pintool work station. The plates were incubated at 37 C for 40 hours. The fluorescence intensity were measured at 0h, 8h, 16h, 24h, 32h and 40h time points using ViewLux plate reader during compound treatment.
For `C[C@]12CC[C@H]3[C@@H](CCC4=CC(=O)CC[C@@]43C)[C@@H]1CC[C@@H]2C(=O)O`, the “cytotoxicity” value was 0.473% [at 35.3 µM] (inactive). For `BrCCCCCCBr`, the “cytotoxicity” value was -1.51% (inactive). For `CCOC(=O)C(c1c(O)c2ccccc2oc1=O)c1c(O)c2ccccc2oc1=O`, the “cytotoxicity” value was 0.729% [at 35.3 µM] (inactive). With `CCC(C)(C)c1cc(-n2nc3ccccc3n2)c(O)c(C(C)(C)CC)c1` the “cytotoxicity” value was -0.345% (inactive). With `O=[N+]([O-])c1cc(Cl)c(Cl)c(Cl)c1` the “cytotoxicity” value was 2.83% (inactive). With `COC(=O)c1c(C(F)F)nc(C(F)(F)F)c(C2=NCCS2)c1CC(C)C` the “cytotoxicity” value was 0.605% (inactive). With `OCCBr` the “cytotoxicity” value was 0.186% (inactive). With `CCOP(=O)(OCC)OP(=O)(OCC)OCC` the “cytotoxicity” value was 0.195% (inactive). In the case of `COc1cc(OC)nc(Sc2cccc(Cl)c2C(=O)O)n1`, the “cytotoxicity” value is reported as -7.82% (inactive). With `Cc1cnc[nH]1` the “cytotoxicity” value was -2.61% (inactive). With `COP(=S)(OC)Oc1c(Cl)cc(C)cc1Cl` the “cytotoxicity” value was -0.441% (inactive). In the case of `CCOP(=S)(OCC)SCSP(=S)(OCC)OCC`, the “cytotoxicity” value is reported as -5.67% (inactive). For `CCSC(=O)N(CC)C1CCCCC1`, the “cytotoxicity” value was -4.31% (inactive). In the case of `c1cc2c(c(N3CCNCC3)c1)OCCO2`, the “cytotoxicity” value is reported as -11.7% [at 35.3 µM] (inactive). In the case of `CCOC(=O)N(C)C(=O)CSP(=S)(OCC)OCC`, the “cytotoxicity” value is reported as 1.34% (inactive). With `CC1=C(C(=O)Nc2ccccc2)S(=O)(=O)CCO1` the “cytotoxicity” value was -4.18% (inactive). For `CCCSP(=O)(OCC)Oc1ccc(Br)cc1Cl` (stereo not given), the “cytotoxicity” value was 1.37% [at 35.3 µM] (inactive). For `N#CCNCC#N`, the “cytotoxicity” value was -3.55% (inactive). With `CC(C)(C)OC(=O)c1ncn2c1[C@@H]1CCCN1C(=O)c1c(Br)cccc1-2` the “cytotoxicity” value was -10.3% [at 35.3 µM] (inactive). For `O=[N+]([O-])c1cccc(O)c1`, the “cytotoxicity” value was -7.67% (inactive). In the case of `CCC(=O)c1ccccc1`, the “cytotoxicity” value is reported as 2.24% (inactive). With `C1CCC(C2CCCCC2)CC1` the “cytotoxicity” value was 1.37% (inactive). In the case of `COC(=O)COc1ccc(Cl)cc1Cl`, the “cytotoxicity” value is reported as -7.31% (inactive). In the case of `CC(=O)CC(c1ccc(Cl)cc1)c1c(O)c2ccccc2oc1=O` (stereo not given), the “cytotoxicity” value is reported as -6.81% (inactive). In the case of `O=[N+]([O-])c1cccc2cccnc12`, the “cytotoxicity” value is reported as 5.09% (inactive). With `N#CCBr` the “cytotoxicity” value was 0.675% (inactive). With `CC(=O)Nc1cc([As](=O)(O)O)ccc1O` the “cytotoxicity” value was 4.75% [at 35.3 µM] (inactive). With `ClC(Cl)C(Cl)Cl` the “cytotoxicity” value was -0.803% (inactive). For `O=NN1CCN(N=O)CC1`, the “cytotoxicity” value was 0.59% (inactive). In the case of `O=C(O)c1ccc2[nH]cc(CCCCN3CC=C(c4ccccc4)CC3)c2c1`, the “cytotoxicity” value is reported as 0.842% [at 35.3 µM] (inactive). For `C#C[C@]1(O)C=C[C@H]2[C@@H]3CCC4=CC(=O)CC[C@@H]4[C@H]3CC[C@@]21CC`, the “cytotoxicity” value was 0.901% [at 35.3 µM] (inactive). In the case of `CCN(CC)C(=O)[C@@H]1C=C2c3cccc4[nH]cc(c34)C[C@H]2N(C)C1`, the “cytotoxicity” value is reported as 9.14% [at 200 µM] (inactive). In the case of `ClC(Cl)(Cl)C(Cl)(Cl)Cl`, the “cytotoxicity” value is reported as 0.0948% (inactive). For `CN1CCN(C(=O)O[C@H]2c3nccnc3C(=O)N2c2ccc(Cl)cn2)CC1`, the “cytotoxicity” value was -13.1% [at 35.3 µM] (inactive). With `CCCCOC(=O)[C@@H](C)Oc1ccc(Oc2ccc(C#N)cc2F)cc1` the “cytotoxicity” value was 1.02% (inactive). In the case of `CCC(Cl)[N+](=O)[O-]` (stereo not given), the “cytotoxicity” value is reported as 0.583% (inactive). With `O=C(CCCN1CCC(n2c(=O)[nH]c3ccccc32)CC1)c1ccc(F)cc1` the “cytotoxicity” value was 0.869% [at 35.3 µM] (inactive). For `CCCCN(CCCCO)N=O`, the “cytotoxicity” value was -1.02% (inactive). For `N#CC(Cl)(Cl)Cl`, the “cytotoxicity” value was 1.22% (inactive). With `COC(=O)c1ccccc1S(=O)(=O)NC(=O)N(C)c1nc(C)nc(OC)n1` the “cytotoxicity” value was 0.93% (inactive).

Reference: PubChem BioAssay (Tox21)
% is set by controls: 0 for no effect and ±100 for the full control effect.
